High-throughput results from PubChem BioAssay.
TrxR1 substrate – is turned over as a substrate by rat TrxR1; O89049; purified TrxR1 substrate turnover, NADPH consumption readout; Potency, µM (doses to about 114 µM), without a hit: top-dose activity change, negative = substrate turnover; actives 0.01% (n = 390,000); AID 588456; also: nearly all actives have a fitted effect of over 50% in size
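Rat TrxR1, dispensed at 90 nM, was prereduced with 400 uM NADPH (final) for 5 min at ~22 deg C, then incubated with compound 15 min before 400 uM selenite. A first-read NADPH fluorescence drop versus no-compound background flagged substrates.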
PLK1 PBD inh – blocks phosphopeptide binding to human PLK1 polo-box domain; P53350; Plk1 PBD binding of FITC phosphopeptide, fluorescence polarization; Potency, µM, inactives show max response, negative = inhibition, usual class: inhibitors; actives 2.8% (n = 360,000); AID 720504; also: series mostly up to about 57 µM; nearly all actives have a fitted effect of over 65% in size
Target sequence (P53350 whole entry, looked up, the tested form may be a part): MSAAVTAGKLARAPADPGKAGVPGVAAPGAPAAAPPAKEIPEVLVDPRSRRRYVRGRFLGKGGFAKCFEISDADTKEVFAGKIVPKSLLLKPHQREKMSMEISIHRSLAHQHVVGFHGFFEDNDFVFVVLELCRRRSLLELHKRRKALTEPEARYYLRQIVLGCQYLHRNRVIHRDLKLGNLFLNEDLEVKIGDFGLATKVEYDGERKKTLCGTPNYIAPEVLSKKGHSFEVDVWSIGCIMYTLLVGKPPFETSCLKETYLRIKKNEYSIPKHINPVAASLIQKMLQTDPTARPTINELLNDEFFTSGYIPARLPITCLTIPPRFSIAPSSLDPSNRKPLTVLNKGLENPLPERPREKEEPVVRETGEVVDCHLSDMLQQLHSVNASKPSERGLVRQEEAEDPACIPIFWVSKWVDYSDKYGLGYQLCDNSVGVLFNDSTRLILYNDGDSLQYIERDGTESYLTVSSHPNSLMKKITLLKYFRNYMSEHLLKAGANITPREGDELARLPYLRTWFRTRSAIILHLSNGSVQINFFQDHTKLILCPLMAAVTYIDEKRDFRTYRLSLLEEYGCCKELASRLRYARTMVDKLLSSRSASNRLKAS
VDR inh – blocks the human vitamin D receptor | P11473 | actives 0.93% (n = 400,000) | VDR-SRC2-3 peptide fluorescence polarization, 2 h | Potency, µM, for inactives: max response, negative = inhibition, hits mostly inhibitors
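Fluorescence polarization assay of small-molecule disruption of VDR binding to coregulator peptide SRC2-3. Compounds and controls pin-transferred, then read after 2 h incubation at ambient room temperature.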
TrxR1 inh – blocks rat thioredoxin reductase 1; O89049; recombinant rTrxR1, NADPH fluorescence consumption, selenite substrate; Potency, µM (highest dose often 114 µM), inactives show at the top dose activity change, negative = inhibition, hits mostly inhibitors; actives 1% (n = 390,000); AID 588453; also: nearly all actives have a fitted effect of over 65% in size
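Rat TrxR1 (90 nM in the dispensed reagent) was pre-reduced with 400 uM NADPH for 5 min at room temperature, then incubated with compound for 15 min. After 400 uM selenite was added, NADPH fluorescence (Ex 340/Em 450 nm) was followed for 8 min.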
mIDH1 inhibitor – blocks human mutant IDH1 R132H enzyme; O75874; IDH1-R132H enzyme, NADPH consumption, diaphorase/resazurin fluorescence; Potency, µM (series often up to 76.6 µM), without a hit: at the highest dose activity change, negative = inhibition, actives largely listed as inhibitors; actives 0.093% (n = 390,000); also: nearly all actives have a fitted effect of over 65% in size
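IDH1-R132H (0.5 ug/mL) preincubated 30 min with compound, then NADPH (0.016 mM) and alpha-KG (2 mM) added; 80 min at RT, pH 7.5. Remaining NADPH coupled via diaphorase/resazurin to fluorescence (540/590 nm); concentration-response curves normalized to no-enzyme control.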
Sfp PPTase inh – blocks B. subtilis Sfp PPTase activity; Potency, µM, for the others: largest response in the series, negative = inhibition, usual class: inhibitors; Q9F4F7; actives 3.5% (n = 310,000); Biochemical Sfp PPTase activity, qHTS; AID 1490;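 also: the enzyme is Sfp with the accession as filed and its product quenches rhodamine fluorescence; 0% = enzyme reaction without inhibitor and -100% = no enzyme wells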
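Fluorescence-quenching assay with 15 nM Sfp, 5 uM rhodamine-CoA and 12.5 uM BHQ-2-labelled ybbR peptide in pH 7.6 Hepes/MgCl2 buffer. Enzyme was pre-incubated with compound for 15 min at room temperature. Rate was taken from the 30-min fluorescence change (525/598 nm).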
Starred values were filed as active, the others as inactive; i = inactive; ? = inconclusive; nt = not tested or not shown; ! = not confirmed by another sample; [ ] = another dose, or the depositor's remark. Only some compounds are listed: those with a hit (about 5.2% of all), similar ones and a draw of the others. Calls follow the shape of the dose curve; as a rule, active = well fitted curve in the direction sought with a large enough effect; inconclusive = small, poorly fitted or top-dose-only effect, or another doubt; inactive = no such curve, though single readings can be large; an effect the other way counts as inactive or inconclusive. Unless noted, % is scaled to controls: 0 for no effect and ±100 for the full control effect; potency is read from the fitted curve at half-maximal effect.

SMILES	TrxR1 substrate	PLK1 PBD inh	VDR inh	TrxR1 inh	mIDH1 inhibitor	Sfp PPTase inh
COC(=O)c1ccccc1N/C=C1\CCc2c(c(C)nn2-c2ccccn2)C1=O	-3%	-14%	12%	-9%	6%	45µM*
CCCCS(=O)(=O)N1CCc2nc(COc3ccccc3)c3c(c2C1)CO[C@@H](C)C3	nt	nt	nt	nt	nt	11%
CN(C)C(=S)Nc1ccc2c(c1)OCO2	-4%	6.7µM*	-8%	-12%	-2%	22µM*
COc1ccccc1NC(=O)C1=C(C)NC(=O)NC1c1ccc(C)cc1 (configuration not stated)	-4%	3%	3%	-12%	11%	10%
COc1cccc(C(C[N+](=O)[O-])c2c(C)[nH]n(-c3ccccc3)c2=O)c1 (configuration not stated)	0%	30µM*	?	?	1%	28µM*
COc1ccc(-c2ccc(-c3cc(=O)oc4cc(C)cc(C)c34)cc2)cc1	nt	nt	?	nt	nt	-3%
CCc1sc2nc(SCC(=O)Nc3cc(C)on3)n(-c3cccc(OC)c3)c(=O)c2c1C	7%	-21%	-9%	10%	1%	56µM*
CCNc1ccc(Br)cc(C(=O)/C=C/c2ccc(Cl)cc2)c1=O	-18%	?	?	35µM*	7%	40µM*
CCOc1ccc(-n2c(N)c(C(=O)NCc3cccnc3)sc2=S)cc1	-4%	27µM*	-25%	-6%	7%	?
Cc1ccc(C)c(NC(=S)Nc2ncccc2C)c1	3%[57.1 µM]	-15%	-11%	-46%	0%	?
CCOC(=O)C1=C(C)N=c2s/c(=C\c3ccc(OC(C)=O)cc3)c(=O)n2C1/C=C/c1ccccc1 (configuration not stated)	-7%	6%	-15%	-14%	4%	-10%
CCCCn1c(N)c(N(CC(C)C)C(=O)c2cc(-c3ccco3)nc3ccccc23)c(=O)[nH]c1=O	8%	-15%	-8%	?	1%	nt
Cc1noc(C)c1C(=O)Nc1sc2c(c1C(N)=O)CCC2	39%	-16%	-7%	20%	3%	13%
O=C1CSC(c2ccc(Cl)cc2)N1C1CCCCC1 (configuration not stated)	3%[57.1 µM]	-9%	24%	1%[57.1 µM]	1%	9%
CN1CCN(C(c2ccc(Cl)cc2)c2cc(Cl)c3cccnc3c2O)CC1 (configuration not stated)	2%	2.4µM*	45µM*	6.3µM*	-13%	79µM*
CC(C)c1ccc(S(=O)(=O)N2CCN(CC(=O)c3ccc(O)c(O)c3)CC2)cc1	nt	nt	nt	nt	nt	22µM*
Cc1ccc2scc(N3CCN(c4ccc(F)cc4)CC3)c(=O)c2c1	-3%[57.1 µM]	nt	4%	0%[57.1 µM]	17%	nt
CCCc1nn2c(=O)cc(COc3ccc(NC(=O)c4ccco4)cc3)nc2s1	8%[57.1 µM]	21µM*	-25%	19%[57.1 µM]	0%	11%
COc1cc(SC)ccc1C(=O)N1CCN(c2ccccc2OC)CC1	-1%	-15%	-11%	11%	7%	20%
Cc1ccc(/C=C/C(=O)Nc2ccc([N+](=O)[O-])cc2)o1	7%	-13%	-1%	?	5%	14µM*
Cc1ccc2nc(NC(=S)NC(=O)c3ccco3)sc2c1	9%	-4%	-22%	17%	1%	?
CCNc1ncc2nc(-c3ccc(Cl)cc3)c(=O)n(C[C@H]3CCCO3)c2n1	nt	nt	-20%	nt	nt	4%
[O-]c1n[n+](-c2ccc(Cl)cc2Cl)cc2ccccc12	-3%	-10%	12%	4%	-8%	-12%
CCOC(=O)Cn1c(=O)cc(C)c2ccccc21	0%	3.4µM*	?	8%	15%	-5%
COc1ccc(/C=C/C(=O)c2ccc3c(c2)OCCO3)cc1[N+](=O)[O-]	-12%	-16%	-27%	-14%	10%	?
SMILES	TrxR1 substrate	PLK1 PBD inh	VDR inh	TrxR1 inh	mIDH1 inhibitor	Sfp PPTase inh
CCOC(=O)c1c(N)sc(=S)c2c1CCC2	-14%	?	-29%	71µM*	-1%	32µM*
CCCN(C(=O)COC(=O)c1nc2nccc(C)n2n1)C1CCS(=O)(=O)C1 (configuration not stated)	1%	24µM*	?	9%	0%	nt
CCOc1cccc2c1Oc1nc(-c3ccccc3)nc(SCC(=O)Nc3ccc(F)cc3)c1C2	1%	nt	-7%	18%	-10%	nt
Cc1cc(C)c(C(=O)Cn2cnc3cc([N+](=O)[O-])ccc3c2=O)cc1C	4%[57.1 µM]	-10%	-16%	15%[57.1 µM]	-7%	12%
O=c1c(O)c(-c2ccc(O)c(O)c2)oc2cc(O)ccc12	2%	-11%	-15%	-26%	-8%	40µM*!
CCCn1cnc2c(=S)nc(N)[nH]c21	-4%	0%	0%	-33%	-6%	40µM*
CCn1cc(C(=O)O)c(=O)c2cnc(N3CCN(C(=S)NC(=O)c4ccc(Cl)cc4)CC3)nc21	-9%	-15%	3%	-15%	-5%	28%
COc1ccc(-c2nc(CN3CCN(c4ncnc5ccccc45)CC3)c(C)o2)c(OC)c1	-4%	-14%	0%	?	-6%	10%
O=C(NCCCn1ccnc1)C(=O)Nc1ccccc1	-7%	30µM*	0%	21%[57.1 µM]	8%	10%
O=C(CNC(=O)c1ccc(Cl)cc1)OC1CCOC1=O (configuration not stated)	4%[57.1 µM]	24µM*	-12%	19%[57.1 µM]	2%	22%
O=c1cc(-c2ccccc2)oc2c1ccc1ccccc12	nt	nt	nt	nt	nt	45µM*
COc1ccccc1NS(=O)(=O)c1cc(NC(=O)c2ccccc2[N+](=O)[O-])ccc1N1CCOCC1	8%[57.1 µM]	?	17%	14%[57.1 µM]	-11%	nt
COc1cc(C2CC(c3cccs3)=NN2C(=O)CCl)ccc1OC(F)F (configuration not stated)	6%	-19%	?	7.9µM*	8%	3%
Oc1c(C(c2ccccn2)N2CCCCC2)cc(Cl)c2cccnc12 (configuration not stated)	-2%	30µM*	?	?	9%	5%
Cc1ccc(CNC(=O)[C@@H]2C[C@H]2[C@@H](NP(=O)(c2ccccc2)c2ccccc2)c2ccccc2)o1	nt	nt	nt	nt	nt	50µM*
Cc1ccc(C(=O)Nc2cccc(NC(=O)c3cccs3)c2)c(C)c1	1%	0%	-6%	20%	-5%	1%
Cc1cc(=O)oc2c(CN3CCCCC3)c(O)ccc12	i	-8%	-25%	-107%	4%	nt
O=C(O)c1ccccc1SC1CC(=O)N(C2CCCCC2)C1=O (configuration not stated)	3%	3%	-12%	79µM*	-6%	6%
O=C(Nc1nc(-c2ccccn2)cs1)c1ccccc1-n1cnnn1	-12%	3.8µM*	?	-22%	-1%	16µM*
O=C(c1ccc(OCCCc2cnc[nH]2)cc1)C1CC1	-5%[57.1 µM]	nt	2%	-10%[57.1 µM]	nt	3%
O=C(CCc1ccc(S(=O)(=O)N2CCOCC2)cc1)N/N=C/c1ccc(F)cc1F	-15%[57.1 µM]	-9%	-7%	36%[57.1 µM]	5%	27%
